Hits are enriched below; roughly 11% of the tested compounds scored in any of these assays.
PNC inhibitor: inhibitors of perinucleolar compartment assembly; hit rate 3.1% among 140,000; PC3M PTB-GFP, PNC prevalence imaging, 16 h; active compounds read low; activity change (PNC), negative = inhibition, % at 10 µM;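 active = readout at or below -70, meaning at least 70% loss of cells showing the perinucleolar compartment, a nuclear body marking cancer cells; inconclusive = readout between -30 and a set limit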;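 also: plate controls were DMSO wells for no effect and camptothecin positive control wells for full effect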
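Read-out is percentage of cells bearing a perinucleolar compartment, from automated 20x imaging of fixed, Hoechst-stained PC3M PTB-GFP cells. Cells were seeded 4 h, then exposed 16 h to compound (23 nl of library stock) in duplicate plates.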
ALDH1A1 inh: blocks purified human ALDH1A1 activity; P00352; Purified ALDH1A1, NADH fluorescence, propionaldehyde substrate; Potency, µM (doses to about 75.3 µM), for the others: at the highest dose activity, negative = inhibition, actives largely listed as inhibitors; hit rate 7.3% among 220,000; AID 1030;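 also: potency is read from the fitted curve at half-maximal effect; plate controls were no enzyme wells and a reference inhibitor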
Target sequence (P00352 whole entry, looked up): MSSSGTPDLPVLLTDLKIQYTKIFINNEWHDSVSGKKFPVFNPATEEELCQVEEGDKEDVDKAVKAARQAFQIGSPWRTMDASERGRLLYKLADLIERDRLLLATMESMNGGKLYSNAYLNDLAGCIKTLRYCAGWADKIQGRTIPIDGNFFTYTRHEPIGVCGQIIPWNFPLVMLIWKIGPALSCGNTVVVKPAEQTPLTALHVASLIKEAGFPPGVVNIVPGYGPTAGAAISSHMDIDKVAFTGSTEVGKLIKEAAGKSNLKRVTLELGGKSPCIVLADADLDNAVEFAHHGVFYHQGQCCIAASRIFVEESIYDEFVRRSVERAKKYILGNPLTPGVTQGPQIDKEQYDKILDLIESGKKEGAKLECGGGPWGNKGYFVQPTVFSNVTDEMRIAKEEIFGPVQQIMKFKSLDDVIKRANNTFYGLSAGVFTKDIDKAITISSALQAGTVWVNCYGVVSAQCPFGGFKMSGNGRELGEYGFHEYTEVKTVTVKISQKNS
HPGD inh: HPGD (human) dehydrogenase inhibition; P15428; purified HPGD, NADH fluorescence kinetic, PGE2 substrate; Potency, µM, inactives show top-dose activity change, negative = inhibition, most hits filed as inhibitors; hit rate 4.3% among 150,000; AID 894; also: potency is read from the fitted curve at half-maximal effect
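20 nM HPGD preincubated 15 min at room temperature with compound in 50 mM Tris-HCl pH 8, 0.01% Tween 20. Started with 1 mM NAD+ and 30 uM prostaglandin E2; NADH fluorescence (360/450 nm) read 5 times over 30-s intervals, last minus first.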
* hit, by the source's call; ? = inconclusive; / = not tested or not shown; [ ] = dose if it differs, or a comment. Unless noted, calls follow the shape of the dose curve; as a rule, active = well fitted inhibition curve with a large enough effect (not every such curve was filed as active); inconclusive = small, poorly fitted or top-dose-only effect, or another doubt; inactive = no such curve, though single readings can be large or run the other way. Unless noted, % is scaled to controls: 0 for no effect and ±100 for the full control effect.

SMILES	PNC inhibitor	ALDH1A1 inh	HPGD inh
COc1ccc(-c2nc3c(c4c2C[C@H](c2ccccc2)OC4)CN(C(=O)C2CCCCC2)CC3)c(C)c1	/	?	-8%
O=C(COc1ccccc1)N1CCN(C(=O)c2ccco2)CC1	-10	?	0%
O=C1CC(Nc2ccc(N3CCOCC3)cc2)C(=O)N1c1ccccc1F (centres undefined)	35	14µM*	-14%
Cc1ccc(C(=O)C2CCOC(C)(C)C2)cc1 (centres undefined)	/	3%	/
COc1ccc(C(=O)c2no[n+]([O-])c2C(=O)c2ccc(OC)cc2)cc1	16	1µM*	?
COc1ccc(S(=O)(=O)N2CCSC2c2ccccc2)cc1 (centres undefined)	30	25µM*	-19%
O=C(NCc1ccccc1)c1ccco1	19	7%	-17%
CCN1C(=O)[C@H]2[C@H]3[C@H](O)[C@H](O)C/C(=N/OC/C=C(\C)CCC=C(C)C)[C@@H]3CC[C@@H]2C1=O	/	7%[13.5 µM]	/
COc1ccc(C(=O)NCc2nnc(SCC(=O)N3CCc4ccccc43)n2CCc2ccccc2)cc1	9	0.63µM*	-7%
CCOc1ccc(C(=O)N/N=C/c2cc([N+](=O)[O-])cs2)cc1	/	-3%	/
Cc1noc(C)c1COc1cccc(C(=O)NC(C)(C)C)c1	/	17%	/
Cc1ccc2nc(NC3=NC(CC(=O)O)C(=O)N3)nc(C)c2c1 (centres undefined)	/	-14%	/
CC(=O)O[C@H]1CC[C@@]2(C)C(=CC[C@@H]3[C@H]4CC[C@@H]([C@H](C)C(=O)O)[C@]4(C)CC[C@H]32)C1	/	14%[13.5 µM]	-9%
CCC(C(=O)N1CCc2ccccc2C1)n1nc(C)n2c(cc3occc32)c1=O (centres undefined)	-30	8%	-7%
COc1ccc(-c2cc(C(=O)N3CCN(Cc4ccccc4)CC3)no2)cc1OC	?	?	-29%
COc1ccccc1NS(=O)(=O)/C=C/c1ccccc1	-23	?	-6%
O=C(O)COc1ccccc1C1C2C(=O)N(c3ccc(F)cc3)C(=O)C2ON1c1ccccc1 (centres undefined)	59	0%	-2%
CC(/C=N/n1cnnc1)=C\c1ccco1	-100*	?	-14%
CC(=O)NC(Cc1c[nH]c2ccccc12)C(=O)OCC(=O)Nc1ccc2c(c1)OCO2 (centres undefined)	-7	5µM*	-6%
c1ccc(-c2nnnc3ccccc23)cc1	?	1%	-11%
CCN1C(=O)/C(=C/c2nc3ccccc3c(=O)n2-c2ccccc2)c2ccccc21	?	?	-11%
CC(C)NC(=O)c1cc(-c2ccco2)nn1-c1ccc(Cl)cc1	59	28µM*	?
O=C1c2ccccc2C(=O)c2c(Nc3cc4c5c(ccc6c7ccc8c9c(cc(Nc%10cccc%11c%10C(=O)c%10ccccc%10C%11=O)c(c3c56)c97)-c3ccccc3C8=O)C(=O)c3ccccc3-4)cccc21	/	-12%[13.5 µM]	-4%
O=C(NNc1ncccc1Cl)c1c(Cl)cccc1Cl	/	16%	/
O=c1nc(-c2ccccc2)c2ccccc2[nH]1	15	?	?
SMILES	PNC inhibitor	ALDH1A1 inh	HPGD inh
Cc1noc(C)c1-c1ccc2ncnc(N3CCOCC3)c2c1	/	-13%	/
Cc1ccc2nc(Cl)c(C3CC(c4cccs4)=NN3S(C)(=O)=O)cc2c1 (centres undefined)	24	-8%	-14%
CC[C@H](C)[C@H](NC(=O)OCc1ccccc1)C(=O)Nc1ccc(NC(C)=O)cc1	/	-2%	/
O=C(NCc1ccccc1)[C@@H]1C[C@H]1[C@@H](NP(=O)(c1ccccc1)c1ccccc1)c1ccccc1	22	-9%	-1%
O=C1/C(=C/c2ccc(C(=O)O)cc2)CCC/C1=C\c1ccc(C(=O)O)cc1	-93*	-1%	20µM*
COc1cc(-n2c(=O)c3ccccc3n(CC(=O)c3ccc(F)cc3)c2=O)cc(OC)c1OC	/	5%	/
Cn1cnnc1SCC(=O)Nc1sc2c(c1C(N)=O)CCC2	7	?	18µM*
CCS(=O)(=O)N1N=C(c2cccc(NS(C)(=O)=O)c2)CC1c1ccc(C)cc1 (centres undefined)	/	20µM*	/
Brc1ccc(OCc2ccccc2)c(CNCc2ccncc2)c1	-109*	2µM*	-6%
CC(=O)OC(C(=O)NC1CCCCC1)c1ccc(C#N)cc1 (centres undefined)	-15	15%	1%
CC1CCCN(c2ccc(C(=O)NCC3CCCO3)cn2)C1 (centres undefined)	6	-12%	11µM*
CCOC(=O)c1ccc(NC(=O)CN2C(=O)CSC2=O)cc1	-90*	?	-14%
S=c1[nH]nc(-c2ccc(Br)cc2)n1Cc1ccco1	?	?	25µM*
Nc1ccn([C@H]2O[C@H](CO)[C@@H]3[O][Sn]([c]4ccccc4)([c]4ccccc4)[O][C@H]32)c(=O)n1	/	-14%[13.5 µM]	-17%
O=C(Nn1cnnc1)c1ccccc1CCc1ccccc1	11	-14%	-9%
CC1CN(C(=O)COC(=O)[C@@H]2CC(O)CN2S(=O)(=O)c2ccc3c(c2)OCCO3)CC(C)O1 (some centres undefined)	11	2%	-3%
COC(=O)CCCCCN1C(=O)NC(c2ccccc2)C(C(=O)OCc2ccccc2)=C1C (centres undefined)	-92*	?	-6%
CC(=O)n1c2ccccc2c2c1c1ccccc1n2C	21	?	?
C=CCNc1nc(-c2c(C)nc3sccn23)cs1	-25	?	-3%
COc1cnn(-c2ccc(C)cc2)c(=O)c1Br	/	-15%	/
Nc1nc(-c2ccccc2)cs1	39	?	-8%
COC(=O)c1c(-c2ccccc2)csc1NC(=O)c1c(-c2ccccc2)noc1C	-112*	?	?
COc1ccc(-n2c(C)c(C(C)=O)c3cc(O)ccc32)cc1	?	-9%	4µM*
Cc1occc1C(=O)NC(C)C(C)(C)C (centres undefined)	-8	1%	32µM*
Cn1c(SCC(=O)NCc2ccc3c(c2)OCO3)nc2scc(-c3cccs3)c2c1=O	-23	12%	-17%
SMILES	PNC inhibitor	ALDH1A1 inh	HPGD inh
S=c1[nH]nc(COc2ccccc2)n1/N=C/c1cccs1	?	-1%	14µM*
COc1ccc(-n2c(=O)cnc3cnc(OC)nc32)cc1	/	22µM*	/
Cc1cc(NC(=O)c2ccc3c(c2)C(=O)N(C2CCCCC2)C3=O)no1	?	0%	-4%
CCN(CC)C(=O)CNC(=S)N(CCCN1CCOCC1)Cc1cccs1	44	-1%	-1%
COc1ccc(/C=C2\SC(c3ccc(C)cc3)=NC2=O)cc1OC	39	?	?
COC(=O)c1c(NC(=O)C(C)(C)C)sc2c1C(C(=O)OC)CC2 (centres undefined)	-8	?	?
O=C(C1CCC(CNc2nc(=S)[nH]c3ccccc23)CC1)N1CCN(c2ccc(F)cc2)CC1 (centres undefined)	/	14%	/
C=C[C@]1(C)CC(=O)[C@@]2(O)[C@@]3(C)C(O)CCC(C)(C)C3C(O)C(OC(C)=O)[C@@]2(C)O1 (some centres undefined)	/	0%	-3%
COc1cccc(N2C(=O)c3ccncc3C2=O)c1	-7	-4%	-14%
CCOc1ccccc1NC(=O)C1=C(C)NC(=S)NC1c1cccs1 (centres undefined)	-27	0.63µM*	-14%
